This passage reports cytotoxicity results from PubChem BioAssay AID620 (Sanford-Burnham Center for Chemical Genomics, 2007).

Among all 87,000 compounds or so, about 360 (0.41%) were called active. Shown is part of a subset that was picked to be rich in actives. Values without a mark were called inactive. No stated cut-off is given here; in the data, active means cytotoxicity above about 50%; inactive means the rest.

A short description of the assay: cytotoxicity in HT1080 fibrosarcoma cells, cell-based, fluorescence readout (AID 620).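 Further: cells exposed to compound overnight then 4 h with Alamar Blue; 0% = vehicle DMSO and 100% = killing control.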 The conditions noted are these: HT1080 viability, at 10 µM, active compounds read high.
Regarding `Cc1csc(NC(=O)CN2C(=O)C3CC=CCC3C2=O)n1` (configuration not stated), the cytotoxicity is -13.5%. Take `CCCc1nc2oc3cc(OC)ccc3c(=O)c2c(=O)n1Cc1ccco1`: the cytotoxicity is -4.1%.

Turning to `COc1ccc2cc(C(c3nnnn3Cc3ccccc3)N3CCCCCC3)c(=O)[nH]c2c1` (configuration not stated), the cytotoxicity was 17.3%. To `CC(C)CNS(=O)(=O)c1ccc(CCC(=O)N2CCOCC2)cc1` belongs 2.1%. Then `CCOc1ccc(/C=C2/SC(=S)N(n3c(C)ccc3C)C2=O)cc1`, with -16.1%; and `CCOc1ccccc1NC(=O)C(CC(C)C)NC(=O)C1CCC(C)CC1` (configuration not stated), with 4.7%. Then `Cc1ccc2[nH]c(=O)c(CN(Cc3ccco3)C(=O)c3cccs3)cc2c1`, with 4.9%; and `Cn1cc(/C=N/n2cnc3scc(-c4ccc(Cl)cc4)c3c2=O)c2ccccc21`, with 57.8% (active); and `O=C1NC(c2ccccc2)C(C(=O)c2cccs2)=C1O` (configuration not stated), with -9.1%. For `CCC(C)OC(=O)c1[nH]c2c(c1C)C(=O)CC(c1ccc(N(C)C)cc1)C2` (configuration not stated), the cytotoxicity was -1.9%. Consider `Nc1ccc2c(c1)C(=O)C(=O)c1ccccc1-2`, for which the cytotoxicity was 92.7% (active). Then `Cc1cc(C)cc(N(CC(=O)N2CCN(Cc3ccccc3)CC2)S(=O)(=O)c2c(C)noc2C)c1`, with -0.8%; and `Cc1ccc(S(=O)(=O)O/N=C2\CCCc3ccccc32)cc1`, with 9.9%; and `O=S(=O)(Nc1cccnc1)c1cccc(C(F)(F)F)c1`, with 2.9%. To `COC(=O)[C@@H]1C[C@H]2CC[C@H](O)C[C@H]2N1Cc1ccc(-c2ccccc2)cc1` belongs 68.8% (active); to `CN1CCN(CCCN2c3ccccc3Sc3ccc(Cl)cc32)CC1`, 6%. To `COc1ccccc1C(=O)N1CCN(c2cccc(C(F)(F)F)c2)CC1` belongs 58.7% (active); to `COc1cccc(C(=O)NCC(=O)N2CCC(C)CC2)c1`, 7.2%; to `CCCCCCC(C)n1[nH]c(=O)c2c(C)cc(=O)[nH]c21` (configuration not stated), -5%.

Regarding `CC(=O)c1cn(CC(=O)Nc2ccccc2C)c2ccccc12`, the cytotoxicity is -1.9%. Then `CCOCC(=O)Nc1ccccc1C(=O)OCC`, with -3.7%; and `CCCC(=O)Nc1ccc(NC(=O)CCc2ccccc2)cn1`, with 8.6%; and `COCCn1nnnc1C(c1ccc2ncccc2c1)N1CCN(c2ccccc2F)CC1` (configuration not stated), with -18.9%. As for `CC(C)(C)c1nc(CN2CCOCC2)ccc1O`, the cytotoxicity was -2.2%. Then `Cc1ccc2cc(-c3noc(C4CCCCC4)n3)c(=O)[nH]c2c1`, with -0.9%. For the molecule `OCCN1CCN(Cc2cc(Cl)c3cccnc3c2O)CC1`, the cytotoxicity was -4.1%.

On to `O=S(=O)(N1CCOCC1)n1nnc2ccccc21`, for which the cytotoxicity is -4.1%. With `COc1cc(C(=O)Nc2cccc3cccnc23)cc(OC)c1OC`, the cytotoxicity was 5.4%. To `CCOc1ccccc1NS(=O)(=O)c1ccc(Br)s1` belongs 20.7%. To `Cc1ccc2c(c1)c1c3n2CCN(C(=O)C2CC2)C3CCC1` (configuration not stated) belongs -15.3%; to `CC(=O)N1c2ccccc2N(Cc2ccc(C)cc2C)C(=O)C1(C)C`, 52.2% (active). Regarding `O=C(COc1cccc2ccccc12)N1CCN(c2ccccn2)CC1`, the cytotoxicity is -9%. Consider `COc1ccc(C2=NOC(C(=O)NCc3cccs3)C2)cc1OC` (configuration not stated), for which the cytotoxicity was 59.8% (active). Then `CN(C)CC(=O)c1c[nH]c2ccccc12`, with -5.2%; and `CCOC(=O)c1[nH]c2c(c1C)C(=O)CC(c1ccc(F)cc1)C2` (configuration not stated), with 70.2% (active). Then `O=S(=O)(Nc1ccc(-c2nc3cccnc3s2)cc1)c1cccs1`, with -6.8%.

For `O=C(CN1CCc2ccccc2C1)Nc1ccc(Br)cc1`, the cytotoxicity was -3.2%. `CC(=O)c1cccc(OCC(=O)c2cc(C)n(-c3cc(C)on3)c2C)c1`: the cytotoxicity is 63.5% (active). To `O=C(Nc1cc(Cl)ccc1O)C1CCCO1` (configuration not stated) belongs -2.4%.

For `CC(C)Oc1ccccc1C1CC(=O)Nc2cc3c(cc21)OCO3` (configuration not stated), the cytotoxicity is 67.4% (active).

With `CCn1ncc(Br)c1C(=O)NC(C)c1ccccc1` (configuration not stated), the cytotoxicity is 9%. Then `Cn1c(=O)[nH]c(=O)c2c1nc1n2CCCS1`, with 35.1%.

On to `COc1ccc(-c2nnc3n2N=C(C)CS3)cc1`, for which the cytotoxicity was -10.3%. Then `CCC(=O)Nc1nonc1-c1nc2ccccc2n1Cc1ccc(Cl)c(Cl)c1`, with -2.7%; and `CCOC(=O)c1c(C)sc2c1N(C(=O)CN1CCOCC1)c1cc(Cl)ccc1S2`, with 12.4%; and `CC(C)(C)c1csc(NC(=O)Cn2c(=O)oc3ccccc32)n1`, with -6.8%. As to `CCCC[C@@H]1C[C@H]1C(NC(=O)c1ccc(C(F)(F)F)cc1)c1ccc(C(=O)OC)cc1` (some centres not stated), the cytotoxicity was -11.3%.

With `O=C(N1CCOCC1)n1nnc2ccccc21`, the cytotoxicity is -1.4%. `O=C(C1CCCN(Cc2cccc(F)c2)C1)N1CCCCC1` (configuration not stated): the cytotoxicity was 14.1%. To `CSc1nc(-c2ccc(Cl)cc2)nn1S(=O)(=O)c1ccc(Cl)cc1` belongs -13%. To `COC(=O)CNC(=O)[C@@]1(C)C=C[C@@H](Cc2ccccc2)N1C(C)=O` belongs -25%; to `CC1(C)Cc2nc3sc4c(=O)n(CC(=O)NCc5ccco5)cnc4c3cc2CO1`, 15.9%. Then `N#Cc1ccccc1Cn1c(=O)n(C2CCCC2)c(=O)c2ccccc21`, with 4.1%. As for `CCOC(=O)CSC1=C(C#N)C(c2ccc(C)o2)CC(=O)N1` (configuration not stated), the cytotoxicity is 59.5% (active). Turning to `CCCSc1ccc2nc(NC(=O)OC)[nH]c2c1`, the cytotoxicity was 40%. For the molecule `CC1(C)CC(=O)C2=C(C1)OC1=C(C(=O)CC(C)(C)C1)C2c1ccc(O)cc1O`, the cytotoxicity was 63.3% (active). Then `COCCOC(=O)c1[nH]c2c(c1C)C(=O)CC(c1ccco1)C2` (configuration not stated), with 67.1% (active); and `CCOc1ccc2nc3sc(C(=O)N4CCN(C)CC4)c(N)c3cc2c1`, with -19.5%; and `Fc1ccc(C2=Nn3c(nnc3-c3n[nH]c4c3CCC4)SC2)cc1`, with 5.8%.

For `CCCc1cc(=O)[nH]c(SCC(=O)C(C)(C)C)n1`, the cytotoxicity is -8.7%. To `CC(=O)c1ccc(OC(C)C)c(CN2CCCCC2)c1` belongs 1.8%; to `O=C(Cc1ccc(F)cc1)NCCc1ccccc1`, -6.5%. Then `O=C(O)C1CC=CCC1C(=O)Nc1ccc(S(=O)(=O)N2CCCc3ccccc32)cc1` (configuration not stated), with -8.5%; and `Fc1ccc(C2C3=C(Nc4ncnn42)c2ccccc2OC3c2ccncc2)cc1` (configuration not stated), with 14.5%; and `COc1ccc(CCNc2c(C)c(C)nc3ncnn23)cc1`, with 17.9%. `CCCOC(=O)c1[nH]c2c(c1C)C(=O)CC(c1ccc(OC)c(OC)c1)C2` (configuration not stated): the cytotoxicity is 7.2%. Then `CCOC(=O)c1[nH]c(C)c(C(=O)Nc2ccccc2C)c1C`, with 61.8% (active); and `CO/N=C/NC(=O)Cc1cn(-c2ncc(C(F)(F)F)cc2Cl)c2ccccc12`, with 7.8%; and `COc1ccc(N2CC(O)=C(c3nc4ccccc4s3)C2=N)c(OC)c1`, with -0.1%. To `CCCCCc1nnc(NC(=O)CS(=O)(=O)Cc2ccccc2)s1` belongs -1.5%; to `Cc1nnc(Sc2nc3c(c(=O)[nH]c(=O)n3C)n2Cc2ccccc2Cl)s1`, 1%; to `CCN1C(=O)/C(=C/N2CCc3ccccc32)SC1=S`, 5.1%. To `O=c1ccc(Cc2ccccn2)n[nH]1` belongs -6.4%; to `Cc1cnc(C(=O)Nc2ccc(F)cc2)cn1`, -11.7%; to `CC(NS(=O)(=O)c1ccc(OCC(=O)N2CCOCC2)cc1)c1ccccc1` (configuration not stated), 0.3%. As for `Cn1c(=O)c2c(nc(NCCc3ccccc3)n2Cc2ccc(F)cc2)n(C)c1=O`, the cytotoxicity is 0.4%.

As for `CCC(Oc1ccccc1)C(=O)Nc1nnc(C)s1` (configuration not stated), the cytotoxicity was -5.1%. To `Cc1ccc2nc(NCc3ccccc3)[nH]c2c1` belongs 63.1% (active); to `Cc1ccc(C(=O)N2CCC(C(N)=O)CC2)cc1C`, -2.5%; to `COc1ccc(C2C3=C(Nc4ncnn42)c2ccccc2CC3)cc1OC` (configuration not stated), -2.9%.

As for `CC(C)C1N(c2ccccc2)C(N)=C(C#N)C1(C#N)C#N` (configuration not stated), the cytotoxicity was -5.5%.

Take `CCOc1ccccc1NC(=O)CSc1nnnn1-c1ccccc1`: the cytotoxicity was 7.2%. Then `CCN(CC)S(=O)(=O)c1cccc(C(=O)Nc2ccc(Cl)cn2)c1`, with -7.6%; and `c1ccc2sc(-c3ccc4c(c3)OCO4)nc2c1`, with 0.6%; and `Cc1cccc(N2CCN(C(=O)c3ccc(Cl)c(S(=O)(=O)NCc4ccco4)c3)CC2)c1C`, with 26.2%. In the case of `Cc1ccc(S(=O)(=O)Nc2cccc3ncccc23)s1`, the cytotoxicity was 54.9% (active). Then `CCOC(=O)c1[nH]c(C)c(C(=O)Nc2ccc(C)c(F)c2)c1C`, with -2.9%; and `Cc1cccc(NC(=S)N2N=CCC2c2ccccc2)c1` (configuration not stated), with -1.4%; and `COC(=O)c1cc2ccsc2n1CC(=O)N(C)c1ccccc1`, with -3.5%.

As to `O=C1c2ccccc2OC2(C=Cc3ccccc3O2)N1Cc1ccccc1` (configuration not stated), the cytotoxicity was 15.6%. Regarding `O=c1cc(N2CCN(Cc3ccccc3)CC2)[nH]c(=O)n1-c1cccc(C(F)(F)F)c1`, the cytotoxicity was 12.7%. Then `CCOC(=O)c1c(C)oc2cc3c(C(=O)OCC)c(C)oc3cc12`, with -0.1%; and `CN(C)CCCN1c2ccccc2Sc2ccc(C(F)(F)F)cc21`, with 54% (active); and `COc1ccc(C2CC(=O)N3C(=C2C#N)SCC3(O)c2ccccc2)cc1` (configuration not stated), with 5.5%. For `N#CC1=C(N)Oc2c(ccc3ccccc23)C1c1cccs1` (configuration not stated), the cytotoxicity was 65.3% (active). On to `COc1ccc(CC(=O)NC2CCN(CC(=O)Nc3ccc4c(c3)OCCO4)CC2)cc1OC`, for which the cytotoxicity is -8.3%. To `Cc1cccc(Nc2nn3c(=O)c4ccccc4nc3s2)c1` belongs 6.1%.
